In publication PMC3218832:

Experiments:
Test in all cases: protein binding microarray; high values mean tight binding
Conditions in all cases: dsDNA, one strand shown
RELARELA (p65 homodimer) = RELARELA (p65 homodimer) (Homo sapiens, UniProt Q04206 1-307)
p50p50 homodimer = p50p50 homodimer (Homo sapiens, UniProt P19838 7-356)
p52p52 homodimer = target: T1, p52p52 homodimer (Homo sapiens, UniProt Q00653 4-332)
T1 sequence: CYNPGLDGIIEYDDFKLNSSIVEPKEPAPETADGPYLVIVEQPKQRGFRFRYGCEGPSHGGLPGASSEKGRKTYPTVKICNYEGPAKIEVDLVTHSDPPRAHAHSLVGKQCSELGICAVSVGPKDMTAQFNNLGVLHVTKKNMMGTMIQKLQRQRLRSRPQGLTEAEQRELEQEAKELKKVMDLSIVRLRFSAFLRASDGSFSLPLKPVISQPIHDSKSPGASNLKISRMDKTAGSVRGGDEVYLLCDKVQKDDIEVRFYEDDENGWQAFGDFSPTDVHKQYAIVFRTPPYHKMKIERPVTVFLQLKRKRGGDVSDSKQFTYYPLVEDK

[1] = target: RELA (p65) subunit of heterodimer;p50 subunit (Homo sapiens;Homo sapiens, UniProt Q04206;P19838 1-307;7-356)
[2] = target: RELA (p65) subunit of heterodimer;p52 subunit (Homo sapiens;Homo sapiens, UniProt Q04206;Q00653 1-307;4-332)
RELB subunit;p50 subunit = RELB subunit;p50 subunit (Homo sapiens;Homo sapiens, UniProt Q01201;P19838 120-401;7-356)
RELB subunit;p52 subunit = target: T2, RELB subunit;p52 subunit (Homo sapiens;Homo sapiens, UniProt Q01201;Q00653 120-401;4-332)
T2 sequence 1: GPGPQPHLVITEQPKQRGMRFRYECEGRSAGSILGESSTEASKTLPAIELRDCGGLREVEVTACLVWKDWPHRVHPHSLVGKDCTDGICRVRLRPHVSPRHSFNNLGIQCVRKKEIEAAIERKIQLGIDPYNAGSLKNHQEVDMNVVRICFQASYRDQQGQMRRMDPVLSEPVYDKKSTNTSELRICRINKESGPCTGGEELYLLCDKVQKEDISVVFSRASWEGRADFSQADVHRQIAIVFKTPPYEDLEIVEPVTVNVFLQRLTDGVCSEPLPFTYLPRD
T2 sequence 2: T1 sequence

[3] = target: C-Rel subunit;p50 subunit (Homo sapiens;Homo sapiens, UniProt Q04864;P19838 1-285;7-356)
[4] = target: T3, C-Rel subunit;p52 subunit (Homo sapiens;Homo sapiens, UniProt Q04864;Q00653 1-285;4-332)
T3 sequence 1: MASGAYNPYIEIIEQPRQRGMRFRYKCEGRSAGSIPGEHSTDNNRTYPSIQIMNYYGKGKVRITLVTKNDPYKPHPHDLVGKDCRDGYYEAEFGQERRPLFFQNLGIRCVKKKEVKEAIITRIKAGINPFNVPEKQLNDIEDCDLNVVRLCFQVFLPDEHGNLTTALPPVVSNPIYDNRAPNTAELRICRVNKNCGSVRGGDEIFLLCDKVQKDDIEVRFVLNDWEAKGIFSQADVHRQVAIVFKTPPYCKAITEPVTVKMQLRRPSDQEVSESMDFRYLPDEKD
T3 sequence 2: T1 sequence

Sequence of p50p50 homodimer (P19838 7-356): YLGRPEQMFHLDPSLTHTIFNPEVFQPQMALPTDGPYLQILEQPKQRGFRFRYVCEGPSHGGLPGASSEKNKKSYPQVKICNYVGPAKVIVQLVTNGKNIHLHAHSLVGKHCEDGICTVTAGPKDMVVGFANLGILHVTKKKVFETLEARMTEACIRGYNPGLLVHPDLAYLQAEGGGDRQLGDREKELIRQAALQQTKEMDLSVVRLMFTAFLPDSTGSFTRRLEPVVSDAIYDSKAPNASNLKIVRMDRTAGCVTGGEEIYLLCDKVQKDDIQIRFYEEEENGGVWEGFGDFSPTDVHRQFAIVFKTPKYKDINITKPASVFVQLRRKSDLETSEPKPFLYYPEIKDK
Sequence of RELA (p65) subunit of heterodimer;p50 subunit (Q04206 1-307, chain 1 of 2): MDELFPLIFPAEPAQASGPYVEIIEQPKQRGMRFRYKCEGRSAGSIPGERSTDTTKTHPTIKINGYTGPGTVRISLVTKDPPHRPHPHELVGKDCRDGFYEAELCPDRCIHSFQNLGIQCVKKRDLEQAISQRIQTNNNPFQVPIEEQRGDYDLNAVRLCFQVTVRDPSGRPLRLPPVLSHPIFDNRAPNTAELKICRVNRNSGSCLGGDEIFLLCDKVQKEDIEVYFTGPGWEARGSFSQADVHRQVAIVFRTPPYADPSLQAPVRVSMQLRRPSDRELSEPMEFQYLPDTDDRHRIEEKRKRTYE
Sequence of RELA (p65) subunit of heterodimer;p50 subunit (P19838 7-356, chain 2 of 2): as the sequence (P19838 7-356) above
Sequence of RELARELA (p65 homodimer) (Q04206 1-307): as the sequence (Q04206 1-307, chain 1 of 2) above

Sequence	binding signal (RELARELA (p65 homodimer))	binding signal (p50p50 homodimer)	binding signal (p52p52 homodimer)	binding signal [1]	binding signal [2]	binding signal (RELB subunit;p50 subunit)	binding signal (RELB subunit;p52 subunit)	binding signal [3]	binding signal [4]
AAGAAAGCCCT	-0.308 z-score	-0.8 z-score	-0.426 z-score	-0.68 z-score	-0.581 z-score	-0.838 z-score	-0.728 z-score	-0.563 z-score	-0.671 z-score
AAGTATGCCCC	0.441 z-score	0.0869 z-score	-0.0889 z-score	0.289 z-score	0.0585 z-score	0.197 z-score	0.2 z-score	0.628 z-score	0.354 z-score
GAAGGTCTCCT	-0.533 z-score	-2.58 z-score	-0.69 z-score	-0.982 z-score	-0.897 z-score	-1.22 z-score	-1.02 z-score	-1.58 z-score	-0.76 z-score
CAAGTCACCCC	-0.939 z-score	-0.66 z-score	-0.2 z-score	-0.704 z-score	-0.613 z-score	-0.284 z-score	-0.0361 z-score	-0.183 z-score	-0.366 z-score
AGAAGTCTCCT	-0.456 z-score	-1.85 z-score	-0.738 z-score	-0.94 z-score	-0.879 z-score	-0.942 z-score	-0.985 z-score	-1.36 z-score	-0.926 z-score
AGATAAGCCCT	-0.464 z-score	-1.05 z-score	-0.697 z-score	-0.764 z-score	-0.927 z-score	-1.1 z-score	-0.798 z-score	-0.985 z-score	-0.712 z-score
AGGATTGTCCT	0.256 z-score	-1.5 z-score	-0.541 z-score	-0.736 z-score	-0.766 z-score	-0.86 z-score	-0.821 z-score	-1.01 z-score	-0.483 z-score
CAATGACTCCT	-0.344 z-score	-1.02 z-score	-0.692 z-score	-1.08 z-score	-1.05 z-score	-1.12 z-score	-0.995 z-score	-1.33 z-score	-1.13 z-score
AGGAGCGCCCC	-0.227 z-score	-0.229 z-score	0.018 z-score	0.186 z-score	0.348 z-score	-0.0805 z-score	0.162 z-score	0.0948 z-score	0.277 z-score
CAGGGTCCCCC	-0.42 z-score	0.876 z-score	0.451 z-score	1.23 z-score	0.881 z-score	1.22 z-score	1.39 z-score	0.998 z-score	0.408 z-score
CGGTATCCCCC	0.855 z-score	1.13 z-score	2.07 z-score	1.69 z-score	1.56 z-score	1.33 z-score	1.65 z-score	1.23 z-score	1.71 z-score
CAGTGCATCCT	-0.475 z-score	-2.12 z-score	-0.705 z-score	-0.986 z-score	-0.986 z-score	-1.19 z-score	-1.04 z-score	-1.59 z-score	-0.988 z-score
GGGGAATTCCC	4.86 z-score	2.07 z-score	3.41 z-score	3.6 z-score	3.73 z-score	3.87 z-score	3.85 z-score	3.14 z-score	4.19 z-score
CGATACACCCT	-0.54 z-score	-0.733 z-score	-0.36 z-score	-0.642 z-score	-0.613 z-score	-0.424 z-score	-0.507 z-score	-0.73 z-score	-0.561 z-score
CGAGGAATCCT	-0.235 z-score	-1.18 z-score	-0.504 z-score	-0.879 z-score	-0.8 z-score	-1.08 z-score	-0.975 z-score	-0.824 z-score	-0.613 z-score
AGAAAAGCCCC	1.13 z-score	0.938 z-score	2.07 z-score	1.57 z-score	1.76 z-score	1.77 z-score	1.57 z-score	0.96 z-score	1.65 z-score

Sequence	binding signal (RELARELA (p65 homodimer))	binding signal (p50p50 homodimer)	binding signal (p52p52 homodimer)	binding signal [1]	binding signal [2]	binding signal (RELB subunit;p50 subunit)	binding signal (RELB subunit;p52 subunit)	binding signal [3]	binding signal [4]
AGATTACCCCC	0.372 z-score	1.19 z-score	0.936 z-score	1.24 z-score	1.2 z-score	1.18 z-score	1.63 z-score	1.21 z-score	1.12 z-score
GGGAAGACCCT	0.871 z-score	0.365 z-score	1.66 z-score	1 z-score	1.17 z-score	0.374 z-score	1.01 z-score	0.481 z-score	1.03 z-score
AAATTCATCCT	0.0684 z-score	-0.972 z-score	-0.568 z-score	-0.664 z-score	-0.9 z-score	-0.972 z-score	-0.72 z-score	-1.11 z-score	-0.904 z-score
CGGAGGCCCCC	-1.02 z-score	0.282 z-score	-0.0558 z-score	0.494 z-score	0.175 z-score	-0.0407 z-score	0 z-score	0.165 z-score	0.393 z-score
CGGATTGCCCC	2 z-score	0.548 z-score	0.518 z-score	1.35 z-score	0.991 z-score	0.497 z-score	0.607 z-score	1.07 z-score	0.987 z-score
AGAGGTCTCCC	0.0815 z-score	-0.751 z-score	-0.27 z-score	-0.391 z-score	-0.315 z-score	-0.0782 z-score	-0.00582 z-score	-0.507 z-score	-0.363 z-score
AAGAATTTCCT	1.63 z-score	-0.591 z-score	-0.35 z-score	-0.206 z-score	-0.329 z-score	-0.672 z-score	-0.375 z-score	0.0204 z-score	-0.227 z-score
CAAATAGCCCC	0.081 z-score	0.839 z-score	0.425 z-score	0.413 z-score	0.823 z-score	0.524 z-score	0.621 z-score	0.331 z-score	0.543 z-score
GAAGACCTCCT	-0.649 z-score	-2.61 z-score	-0.857 z-score	-0.905 z-score	-0.909 z-score	-1.23 z-score	-0.869 z-score	-1.61 z-score	-0.944 z-score
GAGGGCCTCCT	-0.673 z-score	-1.05 z-score	-0.564 z-score	-0.901 z-score	-0.776 z-score	-0.873 z-score	-0.69 z-score	-1.21 z-score	-0.843 z-score
CGAATTCTCCT	-0.00416 z-score	-1.08 z-score	-0.594 z-score	-0.48 z-score	-0.707 z-score	-0.948 z-score	-0.835 z-score	-0.873 z-score	-0.63 z-score
GAGTTTCTCCT	-0.323 z-score	-1.49 z-score	-0.546 z-score	-0.596 z-score	-0.78 z-score	-0.911 z-score	-0.855 z-score	-0.907 z-score	-0.692 z-score
CAATTTATCCT	-0.0381 z-score	-0.676 z-score	-0.566 z-score	-0.744 z-score	-0.71 z-score	-0.801 z-score	-0.64 z-score	-1.1 z-score	-0.673 z-score
CGGAAATTCCC	4.22 z-score	1.06 z-score	2.53 z-score	2.23 z-score	2.39 z-score	1.19 z-score	2.04 z-score	2.28 z-score	2.88 z-score
GAAAGAATCCT	-0.654 z-score	-1.19 z-score	-0.601 z-score	-1.12 z-score	-0.922 z-score	-0.95 z-score	-0.787 z-score	-1.22 z-score	-0.804 z-score
